High-throughput results from PubChem.
This is a sample that favours compounds with a hit; in the whole collection about 3.2% have one here.
H9c2 protect: protects H9c2 cardiomyocytes from peroxide injury; hit rate 0.63% among 360,000; protection from H2O2 cell death, % at 20 µM; H2O2 injury protection, ATPLite, 2 h;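 active means compounds giving at least 50% protection of heart cells from peroxide-induced death in the single-dose screen, raw or plate-pattern-corrected value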;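 further: 0% = DMSO wells with peroxide and 100% = DMSO wells without peroxide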
CRFBP-R2 block: antagonists of CRF-binding protein/CRF-R2 receptor complex. HEK293 CRF-R2/CRF-BP, CRF-induced calcium fluorescence. inhibition, % at 11.8 µM. AID 588475. hit rate 0.59% among 350,000;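 active means inhibition of the ligand-induced calcium signal above about 50% at the single tested concentration, limit read from the data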
PfGluPho inh: PfG6PD (Plasmodium falciparum) enzyme inhibition | PfGluPho enzyme, NADPH resazurin-diaphorase fluorescence | inhibition, % at 20 µM | hit rate 0.78% among 350,000 | AID 504690;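 active means inhibition reaching at least a set limit at 20 µM in the primary screen, cut at about 59% in these data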;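 further: 0% = DMSO wells with substrate and 100% = DMSO wells lacking glucose-6-phosphate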
FAS TE block: inhibitors of human fatty acid synthase thioesterase domain. P49327. recombinant FAS-TE, OMFH fluorogenic substrate, fluorescence endpoint. inhibition, % at 15 µM. hit rate 0.67% among 360,000;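 active means compounds whose normalised, plate-corrected inhibition of enzyme fluorescence in the single-dose primary screen is 50% or more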;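 further: 0% = DMSO with enzyme and 100% = substrate without enzyme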
CRFR2-BP ag: CRF-BP/CRF-R2 complex agonism; hit rate 0.46% among 350,000; HEK293 CRF-R2/CRF-BP, calcium dye fluorescence (FLIPR); percent of saturating CRF peptide response; AID 588473; activation, % at 13.2 µM;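 active means activation of at least 50%, plus an integration ratio under a set limit after plate pattern correction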;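 further: plate controls were neutral control wells without compound for no effect and CRF at EC100 for full effect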
aDG glyco act: increases alpha dystroglycan glycosylation; hit rate 0.22% among 360,000; Pro5-aDG cells, alpha-DG glycosylation AlphaScreen (IIH6); 0% Pro5, 100% B10-LARGE cell signal; activation, % at 10 µM; AID 624168;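 active means activation of at least 8% versus controls, or a plate z-score of at least 8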;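 further: Pro5 are CHO cells carrying HIG-tagged alpha-DG that lacks glycosylation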
Starred values were filed as active, the others as inactive; / = no result shown.

SMILES	H9c2 protect	CRFBP-R2 block	PfGluPho inh	FAS TE block	CRFR2-BP ag	aDG glyco act
C[C@H](CO)N1C[C@H](C)[C@@H](CN(C)S(=O)(=O)c2cccs2)Oc2ccc(NC(=O)Nc3ccccc3)cc2C1=O	68*	10	8	2	-1	0
Cc1ccccc1C(=O)NCC(=O)OCCOc1ccc(C(C)C)c(C)c1	-4	-12	11	14	1	0
Cc1cc(N2CCN(S(=O)(=O)c3ccc(Cl)c(Cl)c3)CC2)c2ccccc2n1	2	-2	-11	24	1	2
O=C(N/N=C\c1c(O)ccc2ccccc12)c1ccc(S(=O)(=O)N2CCCCC2)cc1	22	-326	-5	25	203*	0
COc1cccc(-c2nn3c(-c4ccco4)nnc3s2)c1	73*	-8	-7	-1	-1	0
C=CCN(C(=O)CCC(=O)Nc1cc(C)on1)C(C(=O)NC(C)(C)C)c1ccc(OC)cc1 (stereo unspecified)	10	12	7	-1	0	0
COc1ccc(-c2nn(C)c3sc(C(=O)NCc4ccco4)cc23)cc1OC	10	-5	-6	3	0	0
O=S(=O)(c1ccc(N2CCOCC2)c(Cl)c1)N1CCOCC1	-7	-3	-12	-4	0	0
CCOC(=O)c1ccc(NC(=S)N2CCSC2c2ccc(Cl)cc2)cc1 (stereo unspecified)	-18	-106	14	28	120*	0
O=C(N/N=C/c1ccc(O)c(O)c1)c1ccc(CSc2cccc3cccnc23)cc1	88*	77*	-22	1	-1	0
Cc1ccc(NS(=O)(=O)c2ccc(C(=O)N3CCN(c4ccccn4)CC3)cc2)cc1	-28	15	-13	-5	2	6.3*
O=C(NC1CC1)c1cccc2c1C(=O)c1ccc(N3CCC(Cc4ccccc4)CC3)cc1S2(=O)=O	-3	-40	12	-53	83*	0
CN(C)c1nc(-c2ccccn2)nnc1-c1ccccc1	67*	1	-14	-9	0	1
COc1cccc(/C=N/Nc2ncnc3scc(-c4ccccc4)c23)c1O	70*	-8	23	30	0	1
Cc1cccc(C(=O)NC(=S)NNC(=O)Cc2ccccc2)c1	24	17	-13	-13	137*	0
COc1ccc2c(c1)C(=O)[C@@H](O)[C@H](c1ccc(OC)c(Br)c1)O2	52*	-76	-132	9	-2	0
COc1ccc(-c2cc(C(=O)Nc3ccc(O)cc3)c3ccccc3n2)cc1OC	2	11	10	-1	-1	0
Cc1c(Cl)cccc1N(CC(=O)NC1CCCCC1)S(C)(=O)=O	4	-19	-2	8	-1	0
COc1c2c(c(OC)c3ccccc13)[C@@]1(OC2)O[C@H](CCO)C[C@H](O)[C@H]1O	16	101*	-8	-6	1	0
CCCCC(CC)CNC(=O)CN1C(=O)NC2(CCc3ccccc32)C1=O (stereo unspecified)	1	3	15	0	0	0
Cc1cccc(NC(=O)CSCC(=O)Nc2sccc2C#N)c1	-3	-8	20	-4	3	0
CCC(=O)c1cn(CC(=O)Nc2ccccc2Cl)c2ccccc12	9	1	-32	1	-2	0
NC(=O)c1nsc(C(=O)N(c2ccccc2F)C(C(=O)NCc2ccc(F)cc2)c2ccc(O)cc2)c1N (stereo unspecified)	52*	-45	25	23	23	0
CCCCN1C(=O)C(CC(=O)NCCCCc2ccccc2)CC(C(=O)N(C)C)=C1C (stereo unspecified)	2	-2	-8	-6	2	0
COc1ccc(C2CC(c3ccccc3C(F)(F)F)=NN2c2ccc(S(N)(=O)=O)cc2)cc1 (stereo unspecified)	8	59*	29	21	5	2
SMILES	H9c2 protect	CRFBP-R2 block	PfGluPho inh	FAS TE block	CRFR2-BP ag	aDG glyco act
CCOC(=O)NC(O)C(=O)c1cccs1 (stereo unspecified)	28	65*	0	-8	0	0
O=C(NN=Cc1c(O)ccc2ccccc12)c1ccc2c(c1)OCO2	8	-16	-25	4	7	1
CCN(c1ccccc1)S(=O)(=O)c1ccc(Cl)c(NC(=O)Nc2ccc(Cl)cc2C#N)c1	-12	71*	2	13	0	0
c1ccc(-c2nnc(CN3CCN(c4ccccc4)CC3)o2)cc1	-5	18	3	-7	-4	0
O=[N+]([O-])c1cccc(-c2nnc(SCc3cccnc3)o2)c1	5	-5	-4	27	0	0
CCCCc1ccc(N/C(N)=N/c2nc(C)cc(C)n2)cc1	-14	-81	0	-50	102*	0
CCOc1cc(-c2cc(-c3ccc(N)cc3)nc(N)c2C#N)ccc1O	116*	10	-13	10	-2	0
COc1ccc2[nH]cc(C(=O)CN3CCN(C4CCCCC4)CC3)c2c1	2	13	-26	-3	-1	1
O=CN/N=C/c1c(O)ccc2ccccc12	30	-62	-22	-5	88*	0
O=C(N/N=C/c1ccc(O)c(O)c1)c1cc(-c2ccccc2)nc2ccccc12	61*	-19	-3	0	-1	0
COc1ccc(S(=O)(=O)N2CCc3ccccc32)cc1OC	-10	6	28	3	0	0
Cc1ccc(-c2cc(C(=O)NCc3ccccn3)c3ccccc3n2)cc1C	5	111*	31	7	-3	0
Cc1ccc(N2CC(C(=O)NCc3n[nH]c(=O)c4ccccc34)CC2=O)cc1C (stereo unspecified)	72*	-3	-7	-7	1	0
Cc1cc(C)cc(OCC(=O)NNC(=O)c2ccccn2)c1	78*	-6	-7	-4	0	1
Cc1ccc(NC(=O)CN2CCN(C(=O)c3ccco3)CC2)cc1S(=O)(=O)N(C)C	-2	-9	11	-3	2	0
CCCCNC(=O)c1sc(=S)n2c1[nH]c(=O)c1ccccc12	-34	55*	23	34	50*	1
CCOC(=O)N1CCN(S(=O)(=O)c2ccc(C(=O)Nc3sc4c(c3C(=O)OC)CCN(C)C4)cc2)CC1	-19	12	11	0	7	0
CC1CCN(C(=O)c2[nH]cnc2C(=O)N[C@@H](C)c2ccccc2)CC1	-3	-4	-12	-9	-1	0
CC(CC(=O)N1CCN(c2ccc(C(F)(F)F)cn2)CC1)n1ccnc1 (stereo unspecified)	4	-9	-6	-7	0	0
Cn1c(=O)c2c(nc(SCc3cccnc3)n2Cc2ccc(F)cc2)n(C)c1=O	34	-18	1	3	1	0
C=CCNC(=O)c1cccc2c1C(=O)c1ccc(N3CCOCC3)cc1S2(=O)=O	15	98*	-1	-11	4	0
